Data taken from PubChem BioAssay (NCI).
About 83,000 compounds went through this panel and 20% of them were active in at least one assay; those are over-represented in the sample as a whole.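 Single-dose data. Exposure time 48 hours. Values below 10 considered active.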 A number with no mark means an inactive call. Calls of active or inactive are those of the source.

Experiments:
Experiment in all cases: NCI-60 one-dose screen, 48 h (100 = growth as untreated, 0 = no growth, -100 = all killed)
Conditions in all cases: 10 µM unless noted
[1] = test system: NCI-H23 lung
[2] = test system: NCI-H226 lung
[3] = test system: NCI-H322M lung
[4] = test system: HOP-62 NSCLC
[5] = test system: NCI-H460 lung
[6] = test system: HOP-92 NSCLC
[7] = test system: NCI-H522 lung
[8] = test system: A549/ATCC NSCLC
[9] = test system: 786-0 renal
[10] = test system: COLO 205 colon
[11] = test system: DU-145 prostate
[12] = test system: K-562 leukemia
[13] = test system: MALME-3M melanoma
[14] = test system: MDA-MB-231 breast
[15] = test system: RXF 393 renal
[16] = test system: SF-268 CNS
[17] = test system: SF-295 CNS
[18] = test system: SF-539 CNS
[19] = test system: UACC-257 melanoma
[20] = test system: M14 melanoma

| Structure (SMILES) | growth [1] | growth [2] | growth [3] | growth [4] | growth [5] | growth [6] | growth [7] | growth [8] | growth [9] | growth [10] | growth [11] | growth [12] | growth [13] | growth [14] | growth [15] | growth [16] | growth [17] | growth [18] | growth [19] | growth [20] |
| --- | --- | --- | --- | --- | --- | --- | --- | --- | --- | --- | --- | --- | --- | --- | --- | --- | --- | --- | --- | --- |
| Cc1cc2c([nH]1)CSc1cc(S(=O)(=O)c3ccccc3)c(=O)[nH]c1-2 | 11.4% [100 µM] | 32.6% [100 µM] | 47.1% [100 µM] | 33% [100 µM] | 4.49% [100 µM] (active) | 16.3% [100 µM] | 23.3% [100 µM] | 52.2% [100 µM] | 21.5% [100 µM] | -40.5% [100 µM] (active) | 15% [100 µM] | 17% [100 µM] | 25.1% [100 µM] | 23.3% [100 µM] | 52.6% [100 µM] | 22.1% [100 µM] | 11% [100 µM] | -28.3% [100 µM] (active) | 62.2% [100 µM] | -13.7% [100 µM] (active) |
| O=C(Nc1cc(Cl)ccc1O)c1ccc(Nc2ccnc(C(F)(F)F)c2)cc1 | 9.34% (active) | 52.1% | 61.7% | 46.3% | 7.25% (active) | 86% | 23.7% | 36.5% | 49% | 87.9% | 42.9% | 5.89% (active) | 60.5% | 68.1% | 98.9% | 69.1% | -7.57% (active) | 80.4% | 78% | 46.8% |
| CC(=O)OCc1nc(C#N)c(N(C)C)o1 | 102% | 97.3% | 99.8% | 91.4% | 103% | 83% | 90.3% | 92.5% | 95% | 105% | 110% | 99.2% | 97.8% | 94.9% | 87.6% | 99.6% | 108% | 92.1% | 92.8% | 99.8% |
| O=C(O)c1ccc(-n2cc(/C=N/Nc3ccc(F)cc3)c(-c3cc4ccccc4oc3=O)n2)cc1 | 90.8% | 101% | 85.4% | 84.3% | 96.5% | 81.5% | 50.9% | 92.9% | 74.6% | 110% | 91.2% | 11.6% | 79.8% | 83.7% | 113% | 76.8% | 72.1% | 85.9% | 107% | 47.3% |
| CC12CCC3c4ccccc4CCC3(CO1)C2 (stereo not given) | 98.3% | 95.8% | 94.7% | 95.5% | 105% | 105% | 94.6% | 106% | 118% | 101% | 121% | 99.9% | 95.1% | 124% | 93.4% | 107% | 77.2% | 104% | 110% | 128% |
| COC(=O)CNC(=O)[C@H](Cc1ccccc1)NCc1ccncc1 | 101% | 109% | 101% | 97.3% | 108% | 103% | 84.5% | 85.6% | 105% | 109% | 105% | 89.1% | 95.7% | 105% | 112% | 107% | 99% | 102% | 84.4% | 105% |
| CCCCOC(=O)OCc1cc(=O)c(O)co1 | 95.3% | 94.3% | 94.1% | 109% | 101% | 107% | 91.1% | 102% | 98.6% | 111% | 113% | 97.4% | 102% | 114% | 113% | 105% | 96.3% | 100% | 104% | 106% |
| Nc1nc(=S)c2ncn(C3OC(COP(=O)(O)O)C(O)C3O)c2[nH]1 (stereo not given) | 14.5% | 32.8% | 53.2% | 20.1% | 8.01% (active) | 33.4% | -3.01% (active) | 32.9% | 22.9% | 24.7% | 22.6% | 13.7% | 39.7% | 38.7% | 13.9% | 28.2% | 19.9% | 26.2% | 36.7% | 14.6% |
| CSc1nnc(-c2cnn3c2NC(c2ccccc2)C3)n1-c1ccc(C(F)(F)F)cc1 (stereo not given) | 72.6% | 73.5% | 72.3% | 61.1% | 61.8% | 64.3% | 26.1% | 45.5% | 66.1% | 63.9% | 85.1% | 3.03% (active) | 69.8% | 64.8% | 79.1% | 65.1% | 32% | 80.3% | 51.4% | 54.3% |
| C=C(C)[C@@H]1CC[C@]2(C(=O)OC)CC[C@]3(C)[C@H](CC[C@@H]4[C@@]5(C)C/C(=C/NC(N)=S)C(=O)C(C)(C)[C@@H]5CC[C@]43C)[C@@H]12 | 80.4% | 86.3% | 101% | 97.5% | 88.9% | 90.4% | 88.2% | 76.5% | 108% | 110% | 86.3% | 73.6% | 119% | 98.5% | 99.8% | 95.8% | 99.4% | 85.6% | 100% | 87.9% |
| Oc1ccc(CCn2c(O)c(/C=C3\CN=c4ccccc4=N3)sc2=S)cc1 | 59.1% | 88.7% | 78.7% | 65.8% | 83.3% | -14.4% (active) | 18.5% | 82.1% | 28.3% | 103% | 28% | 22.9% | 62.3% | 26% | 45.1% | 75% | 93.6% | 20.7% | 71.4% | 62.4% |
| N#Cc1cnc(NCCc2ccncc2)nc1-n1cnc2ccccc21 | 76% | 68.7% | 35% | 77.3% | 39.5% | 95.7% | 55.8% | 53.5% | 40.3% | 72.1% | 51.9% | 60.9% | 69% | 76.2% | 52.7% | 53% | 75.1% | 61.3% | 102% | 47.9% |
| Cc1ccc(-c2nc(N3CCNCC3)c3oc(-c4ccccc4)nc3n2)cc1 | 35.3% | 110% | -78.5% (active) | -6.18% (active) | -72.5% (active) | -25.6% (active) | -81.8% (active) | 3.88% (active) | -87.8% (active) | -91.1% (active) | -93.1% (active) | -73.3% (active) | -29.5% (active) | -79.2% (active) | -74.1% (active) | 7.93% (active) | -23.2% (active) | -91% (active) | 91.2% | -92.3% (active) |
| O=C(CSc1nnc2n1S(=O)(=O)c1ccccc1N2c1ccccc1)Nc1nc2ccc(F)cc2s1 | 80.3% | 93.2% | 113% | 82.3% | 106% | 88% | 87.2% | 93.3% | 96.2% | 106% | 114% | 98.5% | 87.4% | 98.9% | 87.1% | 97.2% | 91.5% | 102% | 111% | 96.5% |
